Screening data: PubChem BioAssay, Center for Chemical Genomics, University of Michigan
The entries come from a sample that favours hits as a whole.
Dicer processing – blocks human Dicer maturation of pre-miR-21 | Q9UPY3 | cat-ELCCA pre-miR-21 Dicer processing, chemiluminescence; active compounds read high | z-score at 25 µM | 6% of 47,000 active; in the data active = z-score above about 3, passing the limit was not always enough;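 also: plate controls were vehicle for no effect and no enzyme for full effect; higher signal means more uncleaved substrate so more Dicer inhibition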
Target sequence (Q9UPY3 whole entry, looked up): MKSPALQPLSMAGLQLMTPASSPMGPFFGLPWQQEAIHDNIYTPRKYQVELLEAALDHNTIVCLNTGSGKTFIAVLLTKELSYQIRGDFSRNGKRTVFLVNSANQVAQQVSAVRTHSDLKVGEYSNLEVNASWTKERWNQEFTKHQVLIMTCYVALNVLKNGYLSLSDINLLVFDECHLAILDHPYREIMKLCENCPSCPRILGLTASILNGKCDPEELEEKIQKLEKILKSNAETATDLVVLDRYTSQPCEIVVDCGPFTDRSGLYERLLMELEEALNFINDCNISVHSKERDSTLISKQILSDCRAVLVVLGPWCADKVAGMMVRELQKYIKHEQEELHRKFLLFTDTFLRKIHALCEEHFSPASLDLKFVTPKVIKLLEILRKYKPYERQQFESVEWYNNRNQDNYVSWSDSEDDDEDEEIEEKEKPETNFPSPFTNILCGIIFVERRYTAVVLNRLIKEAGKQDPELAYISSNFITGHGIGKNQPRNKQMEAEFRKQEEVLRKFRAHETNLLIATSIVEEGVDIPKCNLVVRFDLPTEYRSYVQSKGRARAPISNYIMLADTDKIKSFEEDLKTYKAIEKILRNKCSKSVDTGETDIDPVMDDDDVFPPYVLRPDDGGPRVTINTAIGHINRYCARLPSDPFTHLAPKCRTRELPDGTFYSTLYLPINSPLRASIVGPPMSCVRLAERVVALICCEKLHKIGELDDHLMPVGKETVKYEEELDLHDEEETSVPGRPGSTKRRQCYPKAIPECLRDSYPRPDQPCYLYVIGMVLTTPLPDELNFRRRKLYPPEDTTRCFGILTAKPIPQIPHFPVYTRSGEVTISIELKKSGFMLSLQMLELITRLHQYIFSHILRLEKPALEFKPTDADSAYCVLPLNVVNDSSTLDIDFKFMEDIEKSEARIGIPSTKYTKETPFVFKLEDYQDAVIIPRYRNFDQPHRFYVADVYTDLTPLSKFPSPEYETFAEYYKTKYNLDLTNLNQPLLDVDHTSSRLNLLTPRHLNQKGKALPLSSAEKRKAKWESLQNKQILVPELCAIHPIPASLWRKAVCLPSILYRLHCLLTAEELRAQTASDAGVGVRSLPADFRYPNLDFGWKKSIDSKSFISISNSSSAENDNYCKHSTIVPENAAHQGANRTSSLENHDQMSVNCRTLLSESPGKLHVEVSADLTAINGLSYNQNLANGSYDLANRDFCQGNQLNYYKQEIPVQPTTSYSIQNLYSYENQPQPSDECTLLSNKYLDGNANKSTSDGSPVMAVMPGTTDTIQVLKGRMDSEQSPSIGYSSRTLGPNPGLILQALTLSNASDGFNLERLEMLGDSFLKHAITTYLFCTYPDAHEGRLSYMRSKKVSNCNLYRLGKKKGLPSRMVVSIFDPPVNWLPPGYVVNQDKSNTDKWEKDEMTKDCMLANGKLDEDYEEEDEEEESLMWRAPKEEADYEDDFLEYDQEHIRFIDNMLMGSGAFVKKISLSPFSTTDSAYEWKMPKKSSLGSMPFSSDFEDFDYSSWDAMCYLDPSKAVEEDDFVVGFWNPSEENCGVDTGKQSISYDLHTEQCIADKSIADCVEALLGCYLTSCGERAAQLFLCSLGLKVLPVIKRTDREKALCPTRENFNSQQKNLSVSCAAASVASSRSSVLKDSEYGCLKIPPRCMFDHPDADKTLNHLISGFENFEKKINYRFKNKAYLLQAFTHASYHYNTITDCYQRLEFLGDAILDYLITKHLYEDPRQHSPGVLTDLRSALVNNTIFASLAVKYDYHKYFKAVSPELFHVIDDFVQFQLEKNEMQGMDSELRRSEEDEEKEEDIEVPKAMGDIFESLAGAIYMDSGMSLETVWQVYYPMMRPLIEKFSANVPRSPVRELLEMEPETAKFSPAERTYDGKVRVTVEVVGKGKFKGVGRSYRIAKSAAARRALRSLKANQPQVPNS
* hit, by the source's call.

SMILES	Dicer processing
Oc1ccc2ncccc2c1C(Nc1ccccn1)c1ccc(Cl)cc1 (stereo not drawn)	1.53
CSc1nnc2c(n1)OC(c1ccccc1OCC(=O)O)Nc1ccccc1-2 (stereo not drawn)	4.48*
O=C(c1ccc(Cl)cc1)c1c(O)cc(-c2ccc(Cl)cc2)oc1=O	2.65
O=C1/C(=C\c2ccc(Cl)c(Cl)c2)SC(=S)N1c1ccc(F)c(F)c1	0.62
CC(C)Nc1nc(NC(C)C)nc(N(C)C#N)n1	6.95*
COc1ccc(/C=C2\CSc3ccccc3C2=O)cc1	-0.64
CCSCCOC(=O)C1=C(C)NC2=C(C(=O)CCC2)C1c1ccc(CC)cc1 (stereo not drawn)	2.54
CCNc1nc(Cl)nc(Oc2ccc(=O)n(-c3ccccc3)n2)n1	-0.57
Oc1ccc(F)cc1-c1ccnc2cc(-c3ccccc3)nn12	5.99
N#Cc1c(-c2ccccc2)nc(N/N=C/c2cccs2)[nH]c1=O	3.79*
Oc1ccc2ccccc2c1N=Nc1ccccc1F	1.43
O=C(Nc1ccc(-n2nc(C(F)(F)F)cc2-c2cccs2)cc1)c1ccc(F)cc1	1.67
O=c1[nH]nc(CSc2ccc(Cl)cc2)n1-c1ccccc1	0.75
Cc1cc(F)ccc1NCc1ccc2c(c1)OCCO2	4.94
Cc1ccc(S(=O)(=O)Nc2ccc3oc4ncccc4c(=O)c3c2)cc1	17.9
CN(C)CCCCCCOc1ccc2c(c1)CCC1C2CCC2(C)C(=O)CCC12 (stereo not drawn)	-0.13
Cc1onc(-c2ccccc2Cl)c1C(=O)Nc1ccc2c(c1)COCO2	-5.05
CC(C)/C(=N\O)c1ccc(C(C)C)cc1	0.98
CN(C)c1ccnc2sc3c(N(CCO)CCO)ncnc3c12	3.28*
CC(C)CC(NC(=O)Cc1ccsc1)C(=O)NNS(=O)(=O)c1ccc(Cl)cc1 (stereo not drawn)	12.5*
Cc1c(Cc2ccccc2)c(-n2ccnc2)n2c(nc3ccccc32)c1C#N	1.74
Cc1nn(C)c(Oc2c(Cl)cccc2Cl)c1[N+](=O)[O-]	-1.79
CCOC(=O)c1c(NC(=O)CC)sc2c1CC(C)(C)OC2	1.03
O=C1NCCCC1c1n[nH]c(=S)n1Cc1ccccc1 (stereo not drawn)	-2.73
O=C1/C(=C\c2ccc(F)cc2)N=C(c2ccccc2)N1Cc1ccc(F)cc1	-0.65
SMILES	Dicer processing
CC1CC(NC(=S)Nc2ccc(I)cc2F)CC(C)(C)C1 (stereo not drawn)	1.04
FC(F)(F)c1cccc(N=Cc2c(-c3ccccc3)nc3n2CCS3)c1	2.74
COc1nc(NS(=O)(=O)c2ccc(C)cc2)nc(C)c1Cl	-0.17
CCOC(=O)c1cc2n(n1)C(C(F)(F)F)CC(c1ccccc1)N2 (stereo not drawn)	2.8
OCCCCCCN(Cn1nnc2ccccc21)Cn1nnc2ccccc21	0.54
COc1ccccc1C(=O)CC1(O)C(=O)N(Cc2cccc(F)c2)c2ccccc21 (stereo not drawn)	0.08
Cc1ccc2nc(NC(=O)c3ccccc3Cl)[nH]c(=O)c2c1	-0.58
N#Cc1c(-c2ccc(Cl)cc2)nc(N/N=C/c2cccs2)[nH]c1=O	3.52*
CCCCC(=O)N(c1ccc2oc(=O)sc2c1)S(=O)(=O)c1ccccc1	-0.63
CC(NS(=O)(=O)c1ccc2c(c1)C(=O)c1cc(S(=O)(=O)NC(C)c3ccccc3)ccc1-2)c1ccccc1 (stereo not drawn)	-0.29
CC1CC(C)(C)N(C(=O)CN2C(=O)CCC2=O)c2ccccc21 (stereo not drawn)	1.8
O=c1[nH]c2ccccc2c(=O)n1CCSc1ccccc1	-0.98
CCc1ccc2[nH]c(C(=O)Nc3ccc(Br)c(C)n3)cc2c1	43.8*
COc1ccc(C2Oc3c(OC)cccc3C3CC(c4ccccc4O)=NN32)cc1OC (stereo not drawn)	-0.41
CC(=O)COc1nc2c(c(-c3ccco3)c1C#N)CCc1ccccc1-2	243
CCOc1cc(-c2cc(OCC)c3c(C)oc(C)c3c(=O)c2)ccc1O	3.55*
Cc1ccc(NC(c2cccnc2)c2ccc3cccnc3c2O)cc1C (stereo not drawn)	-0.31
O=C(Nc1ccc2c(c1)OCO2)c1cnn2c1NC(c1ccco1)CC2C(F)(F)F (stereo not drawn)	4.99*
C/C(Nc1ccc(F)cc1)=C1/CCOC1=O	3.17*
O=C1c2cc3ccccc3cc2C(=O)C1c1ccccc1	3.98*
CC(C)c1ccc(/C=C2\CSc3ccccc3C2=O)cc1	-0.35
NC(N)=NC(N)=Nc1cc(Cl)cc(Cl)c1	-0.42
CCOC(=O)c1sc(NC(=O)C(CC)Sc2nc(C)cc(C)n2)nc1C (stereo not drawn)	-0.54
COc1cccc(N2C(=O)C3ON(c4ccc(Cl)cc4)C(c4cccs4)C3C2=O)c1 (stereo not drawn)	0.14
CCn1c(SCC(=O)O)nc2cc(Cl)c(Cl)cc21	2.37
SMILES	Dicer processing
O=C1NC(/C=C/c2ccco2)Nc2sc3c(c21)CCN(Cc1ccccc1)C3 (stereo not drawn)	-1.36
CN(C(=O)c1ccccc1)C(=O)N(C)C(=O)c1ccccc1	-1.42
CC(C)NC(=O)CSc1nccc(-c2cccs2)n1	0.49
N#Cc1nccnc1N1CCN(C(=O)Nc2cc(Cl)cc(Cl)c2)CC1	-3.44
C=C(C)CC1C(=O)N(C(=O)c2c(Cl)cccc2Cl)N=C1C (stereo not drawn)	3.38*
CC(=O)Oc1ccc2c(=O)c(Oc3ccc(Cl)cc3)c(C(F)(F)F)oc2c1	-0.22
CNNC(=S)Nc1ccc(Cl)cc1	0.59
CSc1scc(-c2ccc(Cl)cc2)c1C#N	1.11
CC(=O)Nc1nc(C)c(-c2csc(Nc3ccc(O)cc3)n2)s1	-2.71
Cc1ccc(I)cc1N=C(N)N=C(N)N	-0.68
O=C(CSc1nnc(-c2ccccc2)o1)OCc1ccccc1	3.44*
O=C1/C(=C\c2ccc([N+](=O)[O-])cc2)N=C2SCCCN12	-1.06
Nc1ccc2oc(-c3ccc(F)cc3)nc2c1	3.69*
Cc1ccc(-c2cn3ccc(C)cc3n2)cc1	1.06
Cc1cccc2c1N(C(=O)c1c(-c3c(Cl)cccc3Cl)noc1C)CCC2	-0.44
O=C(O)c1ccc(-n2nnnc2SCc2cccc(Br)c2)cc1	4.89*
COc1ccc(C2Nc3ccccc3-c3nnc(SC)nc3O2)cc1 (stereo not drawn)	1.49
CC1=C(C)CC2C(=O)N(c3ccc(N(C)C)cc3)C(=O)C2C1 (stereo not drawn)	0.61
OC[C@H]1O[C@@H](Oc2ccccc2)[C@H](O)[C@@H](O)[C@@H]1O	1.69
C=CCNc1nc2c(c(=O)[nH]c(=O)n2C)n1CC(O)CO (stereo not drawn)	0.87
CN(CCc1ccccn1)Cc1ccc(F)cc1	-0.8
CSc1nc2c(c(=O)[nH]1)C(c1ccc(OCc3ccccc3)cc1)C1=C(CC(C)(C)CC1=O)N2 (stereo not drawn)	-0.72
Cc1cc([N+](=O)[O-])nn1CC(=O)NCC(C)C	-0.07
Clc1ccc(CSc2nnc(SCc3ccc(Cl)cc3)s2)cc1	0.51
Cc1c(C(=O)CN2CCN(c3ccc(C(F)(F)F)cn3)CC2)sc2ccccc12	0.29
CCOC(=O)c1sc(N2C(=O)c3oc4ccccc4c(=O)c3C2c2ccc(F)cc2)nc1C (stereo not drawn)	-0.43
COc1ccc(Nc2nc3ccccc3c(=O)s2)cc1	1.95
CC(C)(C)NC(=O)c1ccc(-n2nc(C(F)(F)F)c3c2-c2ccoc2CC3)cc1	-0.78
